High-throughput results deposited in PubChem BioAssay by National Center for Advancing Translational Sciences (NCATS).
Compounds with a hit are over-represented: about 14% of the library has one in this group of screens.
Sm TGR inh – inhibitors of Schistosoma mansoni thioredoxin glutathione reductase | Q962Y6 | purified TGR, DTNB reduction, TNB absorbance 405 nm | Potency, µM (series often up to 114 µM), without a hit: at the top dose activity change, negative = inhibition, usual class: inhibitors | 3% of 360,000 active | AID 485364; note: potency is the fitted concentration of half-maximal effect; nearly all actives have a fitted effect of over 60% in size
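Kinetic colorimetric format: TGR-catalysed, NADPH-driven DTNB reduction monitored via TNB absorbance. Enzyme dispensed at 20 nM; compound exposure 15 min at room temperature before reaction start.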
Giardia FBPA inh – Giardia lamblia aldolase inhibition; 0.71% of 290,000 active; purified Giardia FBPA; A8B2U2; Potency, µM (titrated, usually from 59.6 µM), without a hit: at the top dose activity, negative = inhibition, hits mostly inhibitors; note: potency is the fitted concentration of half-maximal effect; nearly all actives have a fitted effect of over 55% in size
Target sequence (A8B2U2 whole entry, looked up): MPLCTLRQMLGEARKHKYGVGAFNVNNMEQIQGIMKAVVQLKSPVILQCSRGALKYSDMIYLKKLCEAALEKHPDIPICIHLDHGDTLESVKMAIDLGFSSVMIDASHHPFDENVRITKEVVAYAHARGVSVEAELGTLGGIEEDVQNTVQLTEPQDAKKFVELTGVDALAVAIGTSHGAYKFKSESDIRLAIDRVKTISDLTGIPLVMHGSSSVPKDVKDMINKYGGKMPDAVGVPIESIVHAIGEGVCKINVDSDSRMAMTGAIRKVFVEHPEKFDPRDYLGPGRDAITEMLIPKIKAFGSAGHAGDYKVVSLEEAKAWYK
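Giardia FBPA (40 nM reagent) was preincubated 10 min at RT with compound (up to 57.5 uM final), then substrate plus GAPDH/TPI/NAD/arsenate coupling system with diaphorase/resazurin was added; resorufin fluorescence (525/598 nm) was read after 20 min.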
Pf growth 48h – inhibits P. falciparum growth in the first generation, 48 h; 5.9% of 310,000 active; Potency, µM (highest dose often 28.7 µM), for inactives: at the highest dose activity change, negative = inhibition, hits mostly inhibitors; P. falciparum luciferase growth in erythrocytes, 48 h; note: potency is the fitted concentration of half-maximal effect
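Here the parasites carry a stable luciferase gene and grow inside erythrocytes in Albumax-based RPMI medium with compound for one erythrocytic cycle. Activity is scored as loss of luminescent signal.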
HCMV inh – human cytomegalovirus inhibition | HFF cells, HCMV-luciferase reporter, 72 h; hits give low values | activity change, negative = inhibition, % at 57.5 µM | 4.5% of 410,000 active; in the data active = activity change below about -60%; inconclusive = no clear call, values can overlap the other calls; inactive = above about -39%
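Two compound doses tested in HFFs infected with HCMV-luciferase, MOI 1 PFU/cell, 72 h at 37C. Lysate luminescence read with OneGlo; data normalized against buffer-only and 10uM Salinomycin inhibitor controls.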
Pf growth 96h – inhibits malaria parasite growth, 96 h; P. falciparum luciferase reporter growth, 96 h; 6.9% of 320,000 active; Potency, µM (highest dose often 28.7 µM), inactives show top-dose activity change, negative = inhibition, most hits filed as inhibitors; note: potency is the fitted concentration of half-maximal effect
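P. falciparum expressing integrated firefly luciferase, in erythrocytes at 2% hematocrit, 0.05% parasitemia, incubated with compounds 96 h at 37 C, 5% CO2. Growth inhibition read as loss of luminescence; two-generation exposure targets delayed-death apicoplast inhibitors.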
* hit, by the source's call; i = inactive; ? = inconclusive; / = no result shown; + = active, no number; ! = not confirmed by another sample; [ ] = remark or other dose. Unless noted, calls come from the whole dose curve; as a rule, active = well fitted curve in the direction sought with a large enough effect; inconclusive = small, poorly fitted or top-dose-only effect, or another doubt; inactive = no such curve, though single readings can be large; an effect the other way counts as inactive or inconclusive. % is set by controls: 0 for no effect and ±100 for the full control effect.

SMILES	Sm TGR inh	Giardia FBPA inh	Pf growth 48h	HCMV inh	Pf growth 96h
COC(=O)c1ccc(C2c3[nH]c4ccccc4c3C[C@H]3C(=O)N(C)CC(=O)N23)cc1 (some centres undefined)	2%	17%	?	34	?
O=C(NCC1CCCO1)c1cc2ccccc2nc1Cl (centres undefined)	7%	9%	94%	-70*	102%
Cc1ccc(N2C(=O)N3[C@H]4c5ccccc5OC[C@@H]4[C@@H](c4ccccc4)[C@@]3(C)C2=O)cc1	1%	-8%	?	/	8.3µM*
Cc1cccc(C2=N/C(=C\c3cccnc3)C(=O)O2)c1	-16%	2%	9%	-12	22%
CC(NCCCSc1ccccc1)C(O)c1ccc(O)cc1 (centres undefined)	/	/	/	-26	/
COc1ccccc1/C=C/c1nc2ccc(OC(C)=O)cc2c(=O)o1	?	6%	2%	-20	1.7µM*
CN(C)CCN=Cc1c(O)n(Cc2ccc3c(c2)OCO3)c(=O)c2ccccc12	1%	0%	92%	-6	15%
Oc1ccc(N2CCN(Cc3cc4c(cc3Br)OCCO4)CC2)cc1	-24%	-2%	12µM*	-23	13µM*
C#CCCCO/N=C1/C[C@@H](O)[C@@H](O)[C@@H]2[C@@H]3C(=O)N(Cc4ccc5c(c4)OCO5)C(=O)[C@H]3CC[C@@H]12	/	1%[12.9 µM]	/	/	/
O=C(Nc1ccc(Cl)c(Cl)c1)c1ccc(Cl)c(Cl)c1	16%	-15%	77%	1	92%
Cc1ccc(-n2c(C)cc(C(=O)COc3c(CO)cc(F)cc3CO)c2C)cc1C	-9%	-8%	?	-92*	9.3µM*
CC(C)COc1ccc(C(=O)OCCN2CCCCC2)cc1	5%	-5%	8%	-26	32%
C=C(C)C1CC=C(C)/C(=N\NC(=S)Nc2ccc(C)cc2)C1 (centres undefined)	1%	10%	15µM*	-28	10µM*
Cc1ccc(Cl)cc1NC(=O)c1cc2ccccc2cc1O	4%	-19%	0.93µM*	-100*	0.29µM*
Cc1ccc(-c2cc(NC(=O)c3ccccc3Cl)on2)cc1	0%	/	/	54	/
O=C(O)c1ccccc1N/C=C\[N+](=O)[O-]	28µM*	?	9%	-6	?
CC(=O)NCCNC(=O)c1nnc2n1CCN(C(=O)COc1ccccc1)C2	/	/	/	3	/
Cc1c(O)c(CN2CCCC2)cc2c1oc(=O)c1ccccc12	50µM*	-5%	1.5µM*	-21	6%
Cc1cc(O)c(CN(C)C)c2c1C(=O)/C(=C/c1ccco1)O2	4µM*	-6%	6.6µM*	-17	5.2µM*
Clc1cccc(-c2csc(-c3nc(-c4ccc(Br)s4)cs3)n2)c1	6%	/	/	-1	/
N#CCCN1CCN(Cc2cc(-c3ccccc3)ccc2O)CC1	4%	3%	?	22	?
Cc1nnc(SCc2nc3ccccc3c(=O)n2-c2ccccc2Cl)n1N	56µM*	-24%	-11%	-8	-8%
Cn1c(NCc2ccco2)nc2c1c(=O)n(Cc1ccc(Br)cc1)c(=O)n2C	-18%	-5%	9.3µM*	-4	/
CCOC(=O)c1nnn(-c2ccccc2)c1C	0%	1%	23%	12	26%
S=c1nc[nH]c2c1ncn2-c1ccccc1	/	/	/	-4	/
SMILES	Sm TGR inh	Giardia FBPA inh	Pf growth 48h	HCMV inh	Pf growth 96h
S=C(c1c[nH]c2ccc(Br)cc12)N1CCOCC1	15%	-13%	31%[5.75 µM]	-72*	36%
Cc1cc(C)nc(SCC(=O)c2ccc(C)c(C)c2)n1	12%	1%	0%	-10	9.3µM*
C[C@@H]1O[C@@H](O[C@@H]2[C@@H](O)[C@H](OCCc3ccc(O)c(O)c3)O[C@H](CO)[C@H]2OC(=O)/C=C/c2ccc(O)c(O)c2)[C@H](O)[C@H](O)[C@H]1O	/	/	/	-5	/
CCCCc1nnc(NC(=O)C2CC(=O)N(Cc3ccccc3)C2)s1 (centres undefined)	-6%	/	?	-3	10µM*
CC(=O)OC1CC2CCC1(C)C2(C)C (centres undefined)	/	-1%	-7%	/	12%
CN(C)C(=O)c1ccc(-c2cc3cnc(Nc4ccccc4Cl)cc3[nH]2)cc1	/	/	/	-27	/
O=C1CC(N2CC=C(c3ccccc3)CC2)C(=O)N1c1ccc(F)cc1 (centres undefined)	8.9µM*	?	?	/	?
CCCCN(C(=O)C(C)Oc1ccc(Br)cc1)c1c(N)n(Cc2ccccc2)c(=O)[nH]c1=O (centres undefined)	89µM*	/	?	-5	?
COc1c(C)cc(C(=O)C2CCCN(Cc3ccccn3)C2)cc1C (centres undefined)	-22%	0%	2.1µM*	-65*	109%
N#CC(Br)Br	50µM*	/	0%	4	?
CC(C)Oc1cccc(C(=O)C2CCCN(Cc3cnc(N4CCOCC4)s3)C2)c1 (centres undefined)	-14%[57.1 µM]	2%	?	-72*	31%
CC(=O)Nc1ccc(Nc2nc(-c3cc4ccccc4oc3=O)cs2)cc1	-27%	-7%	115%	1	-24%
Cc1cc(O)c2c(c1)OC(C)(C)C1=C2CC(C)CC1 (centres undefined)	1%	-8%	6.6µM*	?	9%
CCCCN(C)c1c(C)nc2ccc(C(=O)Nc3ccc(OC)c(OC)c3)cn12	/	/	/	33	/
Cn1ncc(Cl)c1C(=O)NC(=S)Nc1sc2c(c1C#N)CCCCC2	?	0%	69%	-60*	5%
CCOC(=O)c1c(NC(=O)c2ccc(S(=O)(=O)N(C)C3CCCCC3)cc2)sc2c1CCN(C(C)C)C2	8%	/	/	-1	/
CN(c1ccccc1)S(=O)(=O)c1cccc(NC(=O)CCNC(=O)c2ccc(Cl)cc2)c1	-32%	/	?	77	?
COc1ccc(OCCCC(=O)OCC(=O)c2ccc3c(c2)NC(=O)CO3)cc1	45µM*	/	5%	-20	0%
COC(=O)C1=C(c2ccc(F)cc2OCc2ccccc2)C[C@@H]2CC[C@H]1N2C(=O)N1CCCCC1	-16%	/	?	-14	?
CCOC(=O)c1ccc(CN(Cc2ccc(F)cc2)S(=O)(=O)c2ccc(F)c(C(=O)Nc3ccccc3C(F)(F)F)c2)cc1	-1%	/	/	43	/
COc1ccc2cc(C(=O)C3CCCN(Cc4cccc(C)n4)C3)ccc2c1 (centres undefined)	-21%	-10%	0.66µM*	-67*	?
CCCc1cc(-c2[nH]ncc2-c2ccc(C(=O)OCC)o2)c(O)cc1O	?	-1%	6.6µM*	-62*	7%
COc1cccc(C(=O)OCC(=O)N2CCC(Cc3ccccc3)CC2)c1OC	/	/	/	28	/
CCN1CCN(c2ccc(Nc3ccnc4ccccc34)cc2)CC1	-1%	/	0.66µM*	?	?
Cc1ccc(C)c(N2C(=O)C3C4C=CC(CC4)C3C2=O)c1 (centres undefined)	?	1%	?	68	-12%
COc1cc(/C=N/NC(=Nc2ccc(C)cc2)c2nc3ccccc3s2)ccc1O	-15%	-1%	-41%	-68*	/
Cc1noc(C)c1-c1nc(NCc2ccccc2)c2ccccc2n1	/	-9%	/	/	/
